# Source: PubChem BioAssay (EPA / NIEHS)
# Where “and” joins values, the source holds several entries; their conditions need not be identical. Equal values may be shown once. More than one record can exist for a structure, and the calls need not agree. Calls of active or inactive are those of the source. The calls were made as follows: active = hit-call score of the fitted dose curve at least 0.9, where 1 is the maximum; inactive = score below 0.9.
# Assays:
# Conditions in all cases: primary human HUVEC with PBMC; actives raise or lower the signal
# [1] = read-out: Interleukin-1 alpha (IL1a), IL1A (gene 3552); assay: BSK_LPS_IL1a: BioMAP Diversity Plus: LPS Assay for Interleukin-1 alpha (IL1a) Biomarker Activity (AID 2283080)
# Method in brief: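 Readout is IL-1a level by ELISA, 24 h post-dose, fitted as gain or loss relative to DMSO. System: LPS-activated human primary co-culture of vascular endothelium and peripheral blood mononuclear cells, with parallel SRB total-protein cytotoxicity.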
# [2] = read-out: Monocyte Chemoattractant Protein-1 (MCP1), CCL2 (gene 6347); assay: BSK_LPS_MCP1: BioMAP Diversity Plus: LPS Assay for Monocyte Chemoattractant Protein-1 (MCP1) Biomarker Activity (AID 2283081);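 as to AC50: secreted MCP-1 protein quantified by ELISA in culture supernatant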
# Method in brief: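 Secreted MCP-1 read by ELISA at 24 h post-dosing in an LPS-activated co-culture of endothelial cells with peripheral blood mononuclear cells. Fits run in both directions, DMSO as baseline; parallel SRB staining tracks overt cytotoxicity.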
# [3] = BSK_LPS_PGE2: BioMAP Diversity Plus: LPS Assay for Prostaglandin E2 (PGE2) Biomarker Activity (AID 2283082);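 as to AC50: secreted prostaglandin E2 measured by ELISA in LPS-stimulated co-culture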
# Method in brief: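 HUVEC plus human PBMC co-culture stimulated with LPS; secreted PGE2 quantified by ELISA 24 h after chemical dosing. Activity fitted bidirectionally against DMSO baseline; parallel SRB staining (0.1% SRB after 10% TCA fixation, 560 nm) flags overt cytotoxicity.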
# [4] = read-out: Macrophage colony-stimulating factor (MCSF), CSF1 (gene 1435); assay: BSK_LPS_MCSF: BioMAP Diversity Plus: LPS Assay for Macrophage colony-stimulating factor (MCSF) Biomarker Activity (AID 2283083)
# Method in brief: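 Bidirectional fitting against DMSO was applied to M-CSF levels read by ELISA at 24 h post-dose. The system pairs human umbilical vein endothelium with peripheral blood mononuclear cells; parallel SRB staining tracked cytotoxicity.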
# [5] = read-out: Tissue Factor, F3 (gene 2152); assay: BSK_LPS_TissueFactor: BioMAP Diversity Plus: LPS Assay for Tissue Factor Biomarker Activity (AID 2283084)
# Method in brief: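 Compound was added to an endothelial cell/PBMC co-culture, and after 24 h tissue factor (CD142) was read by ELISA. Gain or loss of signal was fitted against a DMSO baseline, and parallel SRB staining (560 nm) tracked overt cytotoxicity.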
# [6] = read-out: Tumor necrosis factor (Homo sapiens) (UniProt P01375); assay: BSK_LPS_TNFa: BioMAP Diversity Plus: LPS Assay for Tumour Necrosis Factor alpha (TNFa) Biomarker Activity (AID 2283085);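 as to AC50: TNFa protein level quantified by ELISA in the co-culture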
# Method in brief: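 Human umbilical vein endothelial cells co-cultured with PBMC and stimulated with LPS. TNFa was measured by ELISA 24 h after chemical dosing, fitted bidirectionally relative to DMSO.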
# [7] = read-out: Vascular cell adhesion molecule 1 (VCAM1), VCAM1 (gene 7412); assay: BSK_LPS_VCAM1: BioMAP Diversity Plus: LPS Assay for Vascular cell adhesion molecule 1 (VCAM1) Biomarker Activity (AID 2283086)
# Method in brief: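 Human umbilical vein endothelial cells co-cultured with PBMC and stimulated with LPS; VCAM-1 measured by ELISA 24 h after dosing. Bidirectional curve fitting against DMSO baseline; cytotoxicity tracked in parallel by SRB total-protein staining.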
# [8] = read-out: CD38, CD38 (gene 952); assay: BSK_SAg_CD38: BioMAP Diversity Plus: SAg Assay for CD38 Biomarker Activity (AID 2283087)
# Method in brief: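 Human HUVEC plus PBMC co-culture stimulated with superantigen; CD38 measured by ELISA 24 h after chemical dosing. Fluorescence read-out, bidirectional fit against DMSO; cytotoxicity tracked in parallel by SRB and Alamar Blue.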
# [9] = read-out: CD40, CD40 (gene 958); assay: BSK_SAg_CD40: BioMAP Diversity Plus: SAg Assay for CD40 Biomarker Activity (AID 2283088)
# Method in brief: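 CD40 is measured by fluorescence ELISA in an endothelial/PBMC primary human co-culture at 24 h post-dose. Fitting is bidirectional, DMSO baseline. Parallel SRB staining (560 nm) flags cytotoxicity.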
# [10] = read-out: CD69, CD69 (gene 969); assay: BSK_SAg_CD69: BioMAP Diversity Plus: SAg Assay for CD69 Biomarker Activity (AID 2283089);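 as to AC50: cell surface CD69 protein quantified by ELISA with fluorescence detection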
# Method in brief: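 ELISA, fluorescence read-out: CD69 on human umbilical vein endothelial cell + PBMC co-culture, 24 h post-dosing. Gain or loss of signal fitted bidirectionally against DMSO baseline.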
# Chain of Tumor necrosis factor (Homo sapiens) (P01375 whole entry, looked up): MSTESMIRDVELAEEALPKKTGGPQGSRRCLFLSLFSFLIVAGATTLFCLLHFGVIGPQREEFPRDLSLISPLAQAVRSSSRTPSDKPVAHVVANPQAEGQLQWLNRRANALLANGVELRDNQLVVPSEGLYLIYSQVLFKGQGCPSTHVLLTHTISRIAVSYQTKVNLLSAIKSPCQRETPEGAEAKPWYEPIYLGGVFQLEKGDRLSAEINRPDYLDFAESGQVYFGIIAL
Compound,outcome [1],outcome [2],outcome [3],outcome [4],outcome [5],outcome [6],outcome [7],outcome [8],outcome [9],outcome [10],AC50 [6],AC50 [3],AC50 [9],AC50 [2],AC50 [4],AC50 [7],AC50 [8],AC50 [1],AC50 [5],AC50 [10]
CC1=C2C[C@H]3[C@@H](CC=C4C[C@@H](O)CC[C@@]43C)[C@@H]2CC[C@]12O[C@@H]1C[C@H](C)CN[C@H]1[C@H]2C,inactive,inactive,inactive,inactive,inactive,inactive,inactive,inactive,inactive,inactive,–,–,–,–,–,–,–,–,–,–
CCSC(=O)N(CC)C1CCCCC1,inactive,inactive,inactive,inactive,inactive,inactive,inactive,inactive,inactive,inactive,–,–,–,–,–,–,–,–,–,–
COS(=O)(=O)OC,inactive,inactive,inactive,inactive,inactive,–,inactive,inactive,inactive,inactive,0.318 µM (active),–,–,–,–,–,–,–,–,–
Cc1cc(O)ccc1Cl,inactive,inactive,inactive,inactive,inactive,inactive,inactive,inactive,inactive,inactive,–,–,–,–,–,–,–,–,–,–
O=C(N[C@H]1CN2CCC1CC2)c1cc2ccoc2cn1,inactive,inactive,inactive,inactive,inactive,inactive,inactive,inactive,inactive,inactive,–,–,–,–,–,–,–,–,–,–
COc1ccc(O)c(C(C)(C)C)c1,inactive,inactive,–,inactive,inactive,inactive,inactive,inactive,inactive,inactive,–,1.71 µM (active) and 2.48 µM (active) and 4.59 µM (active),28.9 µM (active),–,–,–,–,–,–,–
Cc1ccccc1O,inactive,inactive,–,inactive,inactive,inactive,inactive,inactive,inactive,inactive,–,3.97 µM (active),–,–,–,–,–,–,–,–
CCCCCCOC(=O)c1ccccc1C(=O)OCCCCCC,inactive,–,inactive,–,inactive,inactive,–,–,–,inactive,–,–,32.9 µM (active),34.9 µM (active),20 µM (active),20 µM (active),32.1 µM (active),–,–,–
Cc1cccc(C)c1N,inactive,inactive,inactive,inactive,inactive,inactive,inactive,inactive,inactive,inactive,–,–,–,–,–,–,–,–,–,–
CCC(=O)O[C@H]1CC[C@H]2[C@@H]3CCC4=CC(=O)CC[C@]4(C)[C@H]3CC[C@]12C,–,–,inactive,–,–,–,–,–,–,–,32.1 µM (active),–,31.9 µM (active),25.5 µM (active),26 µM (active),30.5 µM (active),36 µM (active),31.9 µM (active),30.8 µM (active),31.1 µM (active)
O=C(NC(=O)c1cc(F)c(F)cc1Cl)Nc1cc(F)ccc1N1CCC(C(=O)O)CC1,inactive,inactive,inactive,inactive,inactive,–,inactive,inactive,inactive,inactive,10 µM (active),–,–,–,–,–,–,–,–,–
O=C(O)C(F)(F)C(F)(F)C(F)(F)C(F)(F)C(F)(F)C(F)(F)C(F)(F)C(F)(F)C(F)(F)F,inactive,–,inactive,inactive,inactive,inactive,–,–,–,–,54.1 µM (active) and 43.6 µM (active),24.7 µM (active) and 39 µM (active),32.3 µM (active) and 51.6 µM (active) and 44.6 µM (active),33.2 µM (active) and 54.1 µM (active) and 54.5 µM (active),58.7 µM (active) and 52.5 µM (active),31.2 µM (active) and 56.6 µM (active) and 55.5 µM (active),30.4 µM (active) and 53 µM (active) and 51.9 µM (active),45.7 µM (active) and 45.5 µM (active),45.6 µM (active) and 50.6 µM (active),29.2 µM (active) and 46.9 µM (active) and 46.4 µM (active)
C=CC(N)=O,inactive,inactive,inactive,inactive,inactive,inactive,inactive,inactive,inactive,inactive,–,–,–,–,–,–,–,–,–,–
ClC1=C(Cl)[C@]2(Cl)[C@@H]3[C@@H]4C[C@@H]([C@H]5O[C@@H]45)[C@@H]3[C@@]1(Cl)C2(Cl)Cl,inactive,inactive,inactive,inactive,inactive,–,–,–,–,inactive,3.05 µM (active),–,11.2 µM (active),–,–,14.4 µM (active),14.4 µM (active),–,–,–
CC(C)(c1ccccc1)c1ccc(O)cc1,–,–,–,–,–,–,–,–,–,–,31.5 µM (active),12.4 µM (active),31.1 µM (active),35.2 µM (active),33.6 µM (active),33.4 µM (active),31.2 µM (active),36.3 µM (active),32.2 µM (active),37.9 µM (active)
Sc1ccccc1,inactive,inactive,inactive,inactive,inactive,inactive,inactive,inactive,inactive,inactive,–,–,–,–,–,–,–,–,–,–
